This note sets out measurements from PubChem BioAssay (NCI).

Molecules are shown by their SMILES. This is part of a sample that, as a whole, favours compounds with a hit. Of some 83,000 tested, about 20% had one in any assay.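 Negative percent growth values reflect cell death: -40 means 40% of the cells present at the start died, and -100 means all died.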 The source made the active and inactive calls. How the source made its calls: active means growth percent below 10; inactive means the rest.

The subject of one test is NCI-H460 lung. Put plainly: NCI-60 one-dose screen, 48 h (100 = growth as untreated, 0 = no growth, -100 = all killed). Conditions: 10 µM.
Regarding `CCCCCCCCCCCCCC[n+]1ccc(C(N)=O)cc1`, the growth was 0.582% (active). In the case of `COc1ccc(-c2nc(-c3nc4ccc(OC)cc4[nH]3)cc3c2[nH]c2ccccc23)cc1`, the growth was 2.46% (active).

On to `COc1ccc(Oc2nc(NC3CCCC3)nc(Sc3ccc(OC)cc3)n2)cc1`, for which the growth was 47.7% (inactive). On the same count and under the same terms, under `COc1cc2cc3c(nc2cc1OC)CCN3Cc1ccc(NC(=O)Nc2cc(C(F)(F)F)cc(C(F)(F)F)c2)cc1` stands 63.3% (inactive); under `CCCCCC(=O)c1ccc(OCCCN2CCN(C(=O)OCC)CC2)cc1`, 99.1% (inactive); under `COc1ccc(-c2cc(/C=C/C(=O)c3cc(OC)c(OC)c(OC)c3)[nH]n2)cc1OC`, -45.7% (active). Still for that read-out and setting: the value for `COc1cccc(-c2cc(-c3cccc(NS(C)(=O)=O)c3)nc(N)c2C#N)c1O` was 8.75% (active).

In a further test the test system is NCI-H522 lung. The description is as above. Conditions: 10 µM.
On to `COc1cc2nc(Nc3cccc(NC(C)=O)c3)nc(N)c2cc1OC`, for which the growth was 93.2% (inactive). On the same count and under the same terms, under `COc1ccc(-c2nc3sc(C4CC4)nn3c2/C=C2/C(=O)Nc3ccc(OC)cc32)cc1` stands 63.8% (inactive); under `Cc1cc(N(CCCNc2ccnc3cc(Cl)ccc23)Cc2cccs2)nc(Cl)n1`, 35.6% (inactive); under `O=C1OCC2=C1C(c1cccc(Br)c1)c1cc3c(cc1N2CCO)CCC3` (stereo unspecified), -31.4% (active). On the same count and under the same terms, the value for `COc1ccc(/C=C2/CN(C(=O)c3ccc(C)cc3)C/C(=C\c3ccc(OC)cc3)C2=O)cc1` was 69.1% (inactive); that for `Cc1ccc(C(=O)Nc2cccc(F)c2)cc1NC(=O)C1(c2ncnc3[nH]ccc23)CC1` was 61% (inactive).

On to `Clc1ccccc1N=Cc1ccc2c(c1)OCO2`, for which the growth is 80.3% (inactive). The same measure, in the same setting: under `CC12O[C@H](C[C@@H](OC(=O)c3ccccc3)[C@H]1O)n1c3ccccc3c3c4c(c5c6ccccc6n2c5c31)C(=O)NC4=O` stands 66.7% (inactive); under `CCN(CC)CCNc1ccc(CO)c2oc3cc(Cl)ccc3c(=O)c12`, 77.9% (inactive). On the same count and under the same terms, the value for `N#Cc1ncc(-c2cc(F)c(F)c(F)c2)c(NC2CCCCCC2)n1` was 94.8% (inactive); that for `CC/C(C)=C(\C)C(=O)O` was 89.3% (inactive). For `CC(=O)N1N=C(c2ccc(Cl)cc2)CC1c1sc(Cl)nc1Cl` (stereo unspecified), the growth was 81% (inactive). On to `Nc1ncn(C2OC(CO)C(O)C2O)c(=O)n1` (stereo unspecified), for which the growth is -12.7% (active). Same read-out and setting: under `Nc1c(C(=O)Nc2cccc(Br)c2)sc2nc3c(cc12)C(O)CCC3` (stereo unspecified) stands -4.01% (active). Same read-out and setting: under `Oc1[nH]c2ccc(Cl)cc2c1/C=c1/ccc2c(c1)N=C(c1cccs1)N=2` stands 53.3% (inactive); under `Clc1cc2c(c(CSc3nc4ccccc4n4cccc34)c1)OCOC2`, 59.8% (inactive); under `O=C1NC(=O)c2ncccc21`, 171% (inactive). Same read-out and setting: under `NC1=NC(=O)C(c2ccccc2)(c2ccccc2)S1` stands 102% (inactive); under `Cn1c([N+](=O)[O-])cnc1/C=C1\Oc2cc(Cl)ccc2C1=O`, -53.8% (active). On to `c1ccc(C(NC2CC3CCC2C3)c2ccccc2)cc1` (stereo unspecified), for which the growth was 85.5% (inactive). In the case of `COc1cc(/C=C2\Oc3cc(OCC(=O)c4ccccc4)ccc3C2=O)cc(OC)c1OC`, the growth was 105% (inactive). The same measure, in the same setting: the value for `CC1(C)Cc2c(sc3ncn4nc(-c5ccc(O)cc5)nc4c23)CO1` was 53.5% (inactive); that for `O=C(N/N=C/c1cc2ccccc2c2ccccc12)c1cc(O)c(O)c(O)c1` was -41.3% (active); that for `CCOC(=O)c1ccoc1` was 91.1% (inactive). Still for that read-out and setting: under `O=[P@@]1(c2ccccc2)O[C@H](COCc2ccccc2)[C@@H](OCc2ccccc2)[C@H](OCc2ccccc2)[C@H]1O` stands 42.2% (inactive); under `CN(C)CCN1C(=O)c2cccc3c(-c4ccc5ncn(C6CCCCC6)c5c4)ccc(c23)C1=O`, 4.65% (active). For the molecule `CN(C)c1ccc(N=C2C=CC(=O)c3ccccc32)cc1`, the growth is 48.2% (inactive).

For the molecule `CC(=O)CSC(C)=O`, the growth is 105% (inactive). Same read-out and setting: under `COc1ccc(Nc2ccnc(NCCNc3ccnc4cc(Cl)ccc34)n2)cc1` stands 43.9% (inactive); under `N=C(N)c1ccc(-c2ccc(-c3cccs3)s2)cc1`, 76.4% (inactive). Still for that read-out and setting: under `CC(C)(Cl)CCC1=C(Cl)C(=O)c2ccccc2C1=O` stands -29.7% (active). Still for that read-out and setting: under `CCOCCOCCOCCOCCOCCOCCOCCOCCOCCO` (tested in a mixture with another compound) stands -66.5% (active). As to `CCCCCCCCCCCCCC[n+]1ccc(C(N)=O)cc1`, the growth is -21.7% (active). On the same count and under the same terms, under `COc1ccc(-c2nc(-c3nc4ccc(OC)cc4[nH]3)cc3c2[nH]c2ccccc23)cc1` stands 45.2% (inactive).

For the molecule `COc1ccc(Oc2nc(NC3CCCC3)nc(Sc3ccc(OC)cc3)n2)cc1`, the growth was 66.9% (inactive). The same measure, in the same setting: the value for `COc1cc2cc3c(nc2cc1OC)CCN3Cc1ccc(NC(=O)Nc2cc(C(F)(F)F)cc(C(F)(F)F)c2)cc1` was 51.8% (inactive). Still for that read-out and setting: the value for `CCCCCC(=O)c1ccc(OCCCN2CCN(C(=O)OCC)CC2)cc1` was 101% (inactive); that for `COc1ccc(-c2cc(/C=C/C(=O)c3cc(OC)c(OC)c(OC)c3)[nH]n2)cc1OC` was -69.8% (active); that for `COc1cccc(-c2cc(-c3cccc(NS(C)(=O)=O)c3)nc(N)c2C#N)c1O` was 0.405% (active).
